# Where two headings read alike, the source gives them in different places.
# Legend:
# Settings in all cases: n = 1
# BMPR1A = tested on: BMPR1A
# BMPR1B = tested on: BMPR1B
# BMPR2 = tested on: BMPR2
# BMX = tested on: BMX
# BRAF = tested on: BRAF
# BRK = tested on: T1, BRK
# T1 construct: gene PTK6
# BRSK1 = tested on: BRSK1
# BRSK2 = tested on: BRSK2
# BTK = tested on: BTK
# BUB1 = tested on: BUB1
# CAMK1B = tested on: CAMK1B
# CAMK1D = tested on: CAMK1D
# CAMK1G = tested on: CAMK1G
# CAMK1 = tested on: CAMK1
# CAMK2A = tested on: CAMK2A
# CAMK2B = tested on: CAMK2B
# CAMK2D = tested on: CAMK2D
# CAMK2G = tested on: CAMK2G
# CAMK4 = tested on: CAMK4
# CAMKK1 = tested on: CAMKK1
# [1] = concentration: 1 μM, replicates: in singlicate
# 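Further: KINOMEscan kinase panel screen.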
smiles,measurement,setting,value
COc1ccccc1-c1ccc2c(NC(=O)C3CC3)n[nH]c2n1 [SB-711239],%Inh,BMPR1A; [1],0%
same,%Inh,BMPR1B; [1],0%
same,%Inh,BMPR2; [1],10%
same,%Inh,BMX; [1],16%
same,%Inh,BRAF; [1],5%
same,%Inh,BRK; [1],2%
same,%Inh,BRSK1; [1],0%
same,%Inh,BRSK2; [1],2%
same,%Inh,BTK; [1],32%
same,%Inh,BUB1; [1],11%
same,%Inh,CAMK1B; [1],33%
same,%Inh,CAMK1D; [1],12%
same,%Inh,CAMK1G; [1],27%
same,%Inh,CAMK1; [1],4%
same,%Inh,CAMK2A; [1],0%
same,%Inh,CAMK2B; [1],0%
same,%Inh,CAMK2D; [1],16%
same,%Inh,CAMK2G; [1],9%
same,%Inh,CAMK4; [1],0%
same,%Inh,CAMKK1; [1],9%
Cc1ccc(NC(=O)Nc2cccc(C(F)(F)F)c2)cc1 [GSK955403],%Inh,BMPR1A; 1 µM,94.6%
same,%Inh,BMPR1B; 1 µM,0%
same,%Inh,BMPR2; 1 µM,1%
same,%Inh,BMX; 1 µM,0%
same,%Inh,BRAF; 1 µM,0%
same,%Inh,BRK; 1 µM,0%
same,%Inh,BRSK1; 1 µM,0%
same,%Inh,BRSK2; 1 µM,0%
same,%Inh,BTK; 1 µM,0%
same,%Inh,BUB1; 1 µM,0%
same,%Inh,CAMK1B; 1 µM,0%
same,%Inh,CAMK1D; 1 µM,25%
same,%Inh,CAMK1G; 1 µM,10%
same,%Inh,CAMK1; 1 µM,7%
same,%Inh,CAMK2A; 1 µM,32%
same,%Inh,CAMK2B; 1 µM,25%
same,%Inh,CAMK2D; 1 µM,8%
same,%Inh,CAMK2G; 1 µM,4%
same,%Inh,CAMK4; 1 µM,5%
same,%Inh,CAMKK1; 1 µM,9%
Cc1cc(N2Cc3ccccc3C2)nc(Nc2ccc(S(=O)(=O)N3CCOCC3)cc2)n1.Cl [GSK1669917],%Inh,BMPR1A; [1],0%
same,%Inh,BMPR1B; [1],0%
same,%Inh,BMPR2; [1],0%
same,%Inh,BMX; [1],11%
same,%Inh,BRAF; [1],0%
same,%Inh,BRK; [1],38%
same,%Inh,BRSK1; [1],0%
same,%Inh,BRSK2; [1],0%
same,%Inh,BTK; [1],0%
same,%Inh,BUB1; [1],21%
same,%Inh,CAMK1B; [1],4%
same,%Inh,CAMK1D; [1],9%
same,%Inh,CAMK1G; [1],0%
same,%Inh,CAMK1; [1],5%
same,%Inh,CAMK2A; [1],0%
same,%Inh,CAMK2B; [1],0%
same,%Inh,CAMK2D; [1],2%
same,%Inh,CAMK2G; [1],20%
same,%Inh,CAMK4; [1],0%
same,%Inh,CAMKK1; [1],0%
Cc1cccc(-c2nc(-c3ccc(S(C)(=O)=O)cc3)sc2-c2ccnc(NCCc3ccccc3)c2)c1,%Inh,BMPR1A; [1],27%
same,%Inh,BMPR1B; [1],6%
same,%Inh,BMPR2; [1],1%
same,%Inh,BMX; [1],0%
same,%Inh,BRAF; [1],95.8%
same,%Inh,BRK; [1],0%
same,%Inh,BRSK1; [1],3%
same,%Inh,BRSK2; [1],0%
same,%Inh,BTK; [1],0%
same,%Inh,BUB1; [1],24%
same,%Inh,CAMK1B; [1],0%
same,%Inh,CAMK1D; [1],0%
same,%Inh,CAMK1G; [1],16%
same,%Inh,CAMK1; [1],31%
same,%Inh,CAMK2A; [1],0%
same,%Inh,CAMK2B; [1],0%
same,%Inh,CAMK2D; [1],7%
same,%Inh,CAMK2G; [1],9%
same,%Inh,CAMK4; [1],0%
same,%Inh,CAMKK1; [1],13%
O=C(Nc1n[nH]c2nc(-c3nccs3)c(Br)cc12)C1CC1 [SB-742251],%Inh,BMPR1A; [1],0%
same,%Inh,BMPR1B; [1],0%
same,%Inh,BMPR2; [1],63%
same,%Inh,BMX; [1],0%
same,%Inh,BRAF; [1],13%
same,%Inh,BRK; [1],2%
same,%Inh,BRSK1; [1],95.3%
same,%Inh,BRSK2; [1],90%
same,%Inh,BTK; [1],26%
same,%Inh,BUB1; [1],48%
same,%Inh,CAMK1B; [1],19%
same,%Inh,CAMK1D; [1],0%
same,%Inh,CAMK1G; [1],0%
same,%Inh,CAMK1; [1],0%
same,%Inh,CAMK2A; [1],0%
same,%Inh,CAMK2B; [1],0%
same,%Inh,CAMK2D; [1],0%
same,%Inh,CAMK2G; [1],0%
same,%Inh,CAMK4; [1],0%
same,%Inh,CAMKK1; [1],0%

# Reference: PMC5540273 (PLoS ONE, 2017)
